The list is not random: actives were taken first. Their share in the collection is about 22%.
E-sel TNF inh – E-selectin induction blockers in HUVEC – imaging, immunofluorescence, high content, primary screen | HUVEC TNFa-induced E-selectin immunofluorescence | 0.71% of 120,000 active | inhibition, % at 2 µM;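 active means inhibition above the batch mean plus 3 SD, and confirmed as a hit on visual image review, cut at about 43% in these data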;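 further: 0% = TNF-stimulated DMSO wells and 100% = unstimulated control wells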
CYP2C9 activ – human CYP2C9 activators, primary screen, biochemical, luminescence; recombinant CYP2C9, luciferin-H conversion; active compounds read high; factor 1 = untreated enzyme, 0 = blocked; 1.4% of 96,000 active; activation factor at 5 µM; Cytochrome P450 2C9 (Homo sapiens), P11712;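 active means activation factor of 2 or more for CYP2C9 at a 5 µM dose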;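 further: 0 = sulfaphenazole-blocked wells and 1 = vehicle-only wells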
CYP2C9 inhib – blockers of cytochrome P450 2C9 activity – biochemical, luminescence, ADME assay, primary screen; P11712; CYP2C9 Supersomes, luciferin-H conversion; inhibition, % at 5 µM; 20% of 96,000 active;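 active means blocking of liver enzyme CYP2C9 beyond about 50% at 5 µM, limit read from the data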
CYP2C19 act – human CYP2C19 activators, primary screen, biochemical, luminescence. Cytochrome P450 2C19 (Homo sapiens), P33261. recombinant CYP2C19, luciferin-H EGE luminescence; active compounds read high; 0 = fully inhibited enzyme, 1 = untreated enzyme. activation factor at 5 µM. 96,000 tested, under 10 active. AID 1025, 2008;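 active means activation factor of at least 2 at 5 µM in the primary screen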;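 further: 0 = wells with 2.5 mM tranylcypromine and 1 = vehicle-only wells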
Target sequence (P33261 whole entry, looked up): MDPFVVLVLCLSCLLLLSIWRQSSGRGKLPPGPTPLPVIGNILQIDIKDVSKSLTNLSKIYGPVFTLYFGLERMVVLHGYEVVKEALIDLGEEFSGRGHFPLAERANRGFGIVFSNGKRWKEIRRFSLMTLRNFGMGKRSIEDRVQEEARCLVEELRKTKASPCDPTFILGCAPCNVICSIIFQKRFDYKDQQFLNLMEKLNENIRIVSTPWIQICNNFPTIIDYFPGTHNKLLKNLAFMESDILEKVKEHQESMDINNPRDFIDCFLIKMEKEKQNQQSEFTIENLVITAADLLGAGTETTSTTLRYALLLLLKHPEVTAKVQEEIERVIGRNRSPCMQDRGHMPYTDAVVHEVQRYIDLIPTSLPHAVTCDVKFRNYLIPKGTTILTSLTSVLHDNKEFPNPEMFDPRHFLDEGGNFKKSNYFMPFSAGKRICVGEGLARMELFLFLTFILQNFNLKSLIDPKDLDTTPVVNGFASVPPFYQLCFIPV
CYP2C19 inh – blockers of cytochrome P450 2C19 activity – biochemical, luminescence, ADME assay, primary screen | P33261 | inhibition, % at 5 µM | 21% of 96,000 active | CYP2C19 Supersomes, luciferin-H EGE luminescence, 30 min | AID 778, 2007;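 active means CYP2C19 inhibition above a set limit at 5 µM in the primary screen, cut at about 50% in these data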;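 further: plate controls were negative control wells for no effect and 2.5 mM tranylcypromine positive control for full effect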
F-actin modifier – modifiers of F-actin cytoskeleton organization, primary screen, imaging, HUVEC, phalloidin staining, high-content imaging; HUVEC TNFa F-actin phalloidin imaging; inhibition, % at 2 µM; 0.18% of 91,000 active; AID 836, 2007;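 active means inhibition above the batch mean plus 3 SD and confirmed as a hit by visual image inspection, cut at about 30% in these data, passing the limit was not always enough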
The depositor's hits bear a star; / = no result given.

SMILES	E-sel TNF inh	CYP2C9 activ	CYP2C9 inhib	CYP2C19 act	CYP2C19 inh	F-actin modifier
COc1ccc(C(=O)Nn2c(SCC(=O)NCc3ccco3)nc3ccccc3c2=O)cc1	-19	0.2	80*	0.9	13	/
O=C(CSc1nnc(-c2ccccc2)c(-c2ccccc2)n1)N1CCOCC1	1	0.7	25	0.8	19	5
O=C(Nc1nnc(C2CC2)s1)c1cc(-c2ccccc2)nn1-c1ccccc1	97*	0.7	34	0.8	21	/
COc1cccc(C2NC(=O)NC(O)(C(F)(F)F)C2C(=O)c2cccnc2)c1OC (stereo not given)	/	0.5	49	0.1	92*	/
COc1ccccc1C(=O)NCCc1nc2ccccc2[nH]1	/	0.4	58*	0.1	88*	-1
COc1ccc2cc(-c3cc(C(=O)OCC(=O)Nc4c(C)n(C)n(-c5ccccc5)c4=O)c4ccccc4n3)ccc2c1	2	/	/	/	/	/
CN(C)CCNC(=O)CCCNC(=O)Cn1cnc2sc3c(c2c1=O)CCCC3	16	1.1	-14	1.1	-15	3
COc1cccc(C2N(c3ccc(Cl)cc3)C(=O)C3CCCN32)c1 (stereo not given)	/	/	/	/	/	1
Cc1ccc2c(c1)CCCN2C(=O)c1ccc2c(c1)OCO2	-29	0.6	40	0.1	90*	14
CCOC(=O)c1nnn(-c2nonc2N)c1-c1cccc2ccccc12	/	0.2	84*	0	98*	/
O=[N+]([O-])c1ccc(NCCCNS(=O)(=O)c2ccc(Cl)cc2)c(Cl)c1	5	0.5	49	0.3	72*	-14
Cc1ccccc1C(=O)Oc1ccc(Br)cc1C(=S)N1CCCC1	-28	0.6	41	0.5	52*	-6
CC(NC(=O)OCc1ccccc1)C(=O)NCC1CCCO1 (stereo not given)	26	1.4	-44	1.1	-7	9
CCCN(CCC)C(=O)CC(c1ccccc1)c1cc(C)ccc1O (stereo not given)	4	0.5	53*	0.7	25	6
CCOC(=O)c1c(C)c(C(=O)NCc2ccccc2OC)c(C)n1C	0	1.3	-31	0.7	30	3
Cc1c(Cl)c([N+](=O)[O-])nn1CCCC(=O)Nc1sc2c(c1C#N)CCC2	-35	0.7	35	1.1	-12	2
CN(Cc1ccccc1)S(=O)(=O)c1ccc(Cl)c(C(=O)NCCc2ccccn2)c1	-18	/	/	/	/	/
Cc1c(NC(=O)c2ccc(N3CCCC3)c([N+](=O)[O-])c2)cccc1-c1nc2ccccc2s1	-20	0.4	56*	0.8	18	0
Cc1cc(=O)oc(C)c1C(=O)NCC1COc2ccccc2O1 (stereo not given)	6	0.5	55*	0.8	17	5
CC(C)=C(NC(=O)c1ccccc1)C(=O)NCCCC(=O)O	-4	1.1	-12	1.1	-15	-25
COc1ccc(Cl)cc1NC(=O)CN(C1CCCCC1)S(C)(=O)=O	0	0.1	90*	0	99*	2
O=C(O)Cn1c(C(F)(F)F)nc2ccccc21	4	1.1	-7	1	-4	1
CCOC(=O)c1cc2c(s1)-c1c(C)cccc1OC2	9	0.3	72*	0.1	89*	-25
COC(=O)Cc1cc(=O)[nH]c(/N=C(\N)Nc2ccc(C)cc2C)n1	-6	1.2	-21	1.1	-8	-22
CC(=O)N1CCN(C(=O)CSc2nc3c(cnn3-c3ccccc3)c(=O)[nH]2)CC1	-17	0.6	38	1	4	-6
O=C(Nc1nsc(-c2ccccc2)n1)c1cccs1	/	0.3	75*	0.5	48	/
CCN(CC)S(=O)(=O)c1ccc(-c2nnc(SCC(=O)Nc3nnc(C)s3)n2CC)cc1	-5	0.9	10	1	0	/
COc1ccc(S(=O)(=O)Cc2ccc(C(=O)N3CCN(Cc4ccccc4)CC3)o2)cc1	-23	0.1	87*	0.7	32	/
